Experimental data reported in ChEMBL document CHEMBL1201862, “PubChem BioAssay data set” (2004).
Among all 400,000 compounds or so, about 2,100 (0.53%) were called active. Roughly 14% stayed inconclusive and do not appear here. No rule for the calls is given here. The entries come from a sample that favours actives as a whole.

Each compound was assayed against Ataxin-2 (Homo sapiens) (UniProt Q99700) (assay: qHTS for Inhibitors of ATXN expression.).
Sequence of Ataxin-2 (Homo sapiens) (Q99700 whole entry): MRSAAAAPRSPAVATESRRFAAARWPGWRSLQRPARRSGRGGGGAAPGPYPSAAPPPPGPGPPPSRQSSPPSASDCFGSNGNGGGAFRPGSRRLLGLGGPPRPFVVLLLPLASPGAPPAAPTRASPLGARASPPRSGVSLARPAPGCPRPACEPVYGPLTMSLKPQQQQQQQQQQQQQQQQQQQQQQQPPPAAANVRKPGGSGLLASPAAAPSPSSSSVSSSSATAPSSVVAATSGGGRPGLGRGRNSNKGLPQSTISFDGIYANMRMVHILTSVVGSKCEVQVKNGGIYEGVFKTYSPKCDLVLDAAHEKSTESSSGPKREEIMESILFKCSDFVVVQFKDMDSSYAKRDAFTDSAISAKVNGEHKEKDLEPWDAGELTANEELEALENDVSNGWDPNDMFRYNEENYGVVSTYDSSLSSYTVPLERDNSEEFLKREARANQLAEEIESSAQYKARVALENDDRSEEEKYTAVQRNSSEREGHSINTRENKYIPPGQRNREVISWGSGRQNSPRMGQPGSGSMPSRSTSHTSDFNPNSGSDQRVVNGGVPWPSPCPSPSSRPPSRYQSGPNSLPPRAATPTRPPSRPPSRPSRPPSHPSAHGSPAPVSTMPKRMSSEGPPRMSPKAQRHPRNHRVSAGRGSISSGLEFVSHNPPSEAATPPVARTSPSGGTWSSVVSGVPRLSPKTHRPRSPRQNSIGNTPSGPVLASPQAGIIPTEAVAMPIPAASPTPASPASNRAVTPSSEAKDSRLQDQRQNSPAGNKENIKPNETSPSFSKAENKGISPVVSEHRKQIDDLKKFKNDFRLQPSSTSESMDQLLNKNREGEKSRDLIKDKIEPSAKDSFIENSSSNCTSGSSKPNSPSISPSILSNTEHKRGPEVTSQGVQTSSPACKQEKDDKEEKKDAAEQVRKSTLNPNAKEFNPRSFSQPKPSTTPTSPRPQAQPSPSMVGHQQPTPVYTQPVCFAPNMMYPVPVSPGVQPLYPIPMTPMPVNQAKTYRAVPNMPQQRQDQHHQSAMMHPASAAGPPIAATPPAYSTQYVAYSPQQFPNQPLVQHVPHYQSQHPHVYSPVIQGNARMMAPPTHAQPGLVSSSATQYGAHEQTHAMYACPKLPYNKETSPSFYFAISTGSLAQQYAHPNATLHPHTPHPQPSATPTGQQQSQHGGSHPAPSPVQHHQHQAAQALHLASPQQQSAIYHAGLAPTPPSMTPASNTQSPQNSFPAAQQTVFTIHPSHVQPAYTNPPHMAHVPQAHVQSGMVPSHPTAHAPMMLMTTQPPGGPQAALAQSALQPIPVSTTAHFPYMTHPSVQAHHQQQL
Format: functional
For `CCCn1nc(NC(=O)C(C)C)c2cc3cc(OC)ccc3nc21`, the Potency was “inactive”.
`Cc1ccc(Cl)cc1N1CCN(C(=O)c2cnn(-c3ccc(Cl)cc3)c2C2CCNCC2)CC1` was tested, and the Potency was 39.8 µM (active).
With `COc1cccc(-c2sc3ccccc3c2-c2ccc(OCCN3CCCCC3)cc2)c1` the Potency was 28.2 µM (active).
`FC(F)(F)c1cc(CCN2CCNC[C@@H]2CC2CCCCC2)cc(C(F)(F)F)c1` was tested, and the Potency was 20 µM (active).
`NC(=O)c1cc(S(=O)(=O)NCc2ccccc2)cs1` was tested, and the Potency was “inactive”.
For `c1ccc(N2CC3CCc4ccccc4C3=N2)cc1` (centres undefined), the Potency was “inactive”.
In the case of `CCOc1cccc(/C=N/NC(=O)CC2C(=O)NN=C2C)c1O` (centres undefined), the Potency is reported as “inactive”.
For `O=C(O)c1ccccc1-c1ccc(C=c2sc3nc4cc(Br)cnc4n3c2=O)o1`, the Potency was “inactive”.
In the case of `Cc1ccc(C(C)C)c(OCC(=O)Nc2ccc3c(c2)nc(CCN2CCCCC2)n3C)c1`, the Potency is reported as 39.8 µM (active).
In the case of `CCOC(=O)c1cc2c(=O)n3ccccc3nc2n(CC2CCCO2)/c1=N\C(=O)c1ccccc1OCC` (centres undefined), the Potency is reported as “inactive”.
With `Nc1c(C(=O)NCc2ccc(Cl)cc2)sc2nc3c(c(C(F)(F)F)c12)CCC3` the Potency was “inactive”.
`O=C(O)c1ccc(NS(=O)(=O)c2ccc(NC(=O)c3ccccc3Cl)cc2)cc1` was tested, and the Potency was “inactive”.
With `CCc1cc(=O)oc2cc(OC(=O)CN3C(=O)NC4(CCCC4)C3=O)ccc12` the Potency was “inactive”.
For `CCOc1cc(CNCCc2ccc(S(N)(=O)=O)cc2)cc(Cl)c1OCc1ccccc1`, the Potency was 25.1 µM (active).
In the case of `CCN(CC)c1ccc(C(=C2C=CC(=[N+](CC)CC)C=C2)c2ccc(N(CC)CC)cc2)cc1`, the Potency is reported as 10 µM (active).
For `COc1ccc(CCn2c(=N)c(C(=O)NCC3CCCO3)cc3c(=O)n4ccccc4nc32)cc1` (centres undefined), the Potency was 15.8 µM (active).
In the case of `Cc1cccn2c(=O)c3cc(C(=O)NCC4CCCO4)c(=N)n(CC4CCCO4)c3nc12` (centres undefined), the Potency is reported as “inactive”.
`CCCCn1c(N)c(N(CC)C(=O)c2cc(OC)cc(OC)c2)c(=O)[nH]c1=O` was tested, and the Potency was “inactive”.
For `O=C(O)c1cc(Cl)c(Cl)cc1C(=O)N(Cc1ccccc1)Cc1ccccc1`, the Potency was “inactive”.
In the case of `c1ccc(COc2ccccc2CNC23CC4CC(CC(C4)C2)C3)cc1`, the Potency is reported as 20 µM (active).
With `COc1ccc(/C=c2\s/c(=C/C(=O)c3ccc(C)cc3)[nH]c2=O)c(OC)c1` the Potency was “inactive”.
In the case of `C=CCn1nc([N+](=O)[O-])nc1Sc1cccc2cccnc12`, the Potency is reported as 39.8 µM (active).
In the case of `Cc1ccccc1NCc1ccc([N+](=O)[O-])s1`, the Potency is reported as “inactive”.
In the case of `CCCCc1c(-c2ccc(OC)c(OC)c2)ncn1CCc1ccccc1OC`, the Potency is reported as 22.4 µM (active).
In the case of `CC(=O)Nc1nc2n(n1)C(c1ccc(F)cc1)C=C(c1ccccc1)N2` (centres undefined), the Potency is reported as “inactive”.
For `COc1ccc2nc(NCCN=C(S)NCCCN3CCOCC3)c(C#N)cc2c1`, the Potency was “inactive”.
For `CCOc1cc(-c2noc(-c3ccncc3)n2)cc(Br)c1OC`, the Potency was 44.7 µM (active).
With `CC(C)c1ccc(CN2CCN(S(=O)(=O)c3ccc(Cl)s3)CC2)cc1` the Potency was “inactive”.
In the case of `O=C(CCCc1c[nH]c2ccccc12)Nc1ccc2ccccc2c1`, the Potency is reported as “inactive”.
In the case of `CCCCN(C)Cc1cc(=O)oc2cc3c(cc12)CCCC3`, the Potency is reported as “inactive”.
For `Nc1ccc2c(c1)nc(O)c1cc(N)ccc12`, the Potency was “inactive”.
In the case of `CCCCC(=O)NC(c1ccco1)c1cc(Cl)c2cccnc2c1O` (centres undefined), the Potency is reported as “inactive”.
In the case of `CCC(/C=C1\Sc2ccc(OC)cc2N1CCO)=C\c1sc2ccc(OC)cc2[n+]1CCO`, the Potency is reported as 17.8 µM (active).
In the case of `COc1ccccc1N1N=C(c2cccs2)CC1c1ccccc1` (centres undefined), the Potency is reported as “inactive”.
With `CC(=O)Nc1ccc(NS(=O)(=O)c2cc(-c3cnc(C4CC4)o3)ccc2C)cc1` the Potency was “inactive”.
In the case of `COc1cc(/C=N/NC(=O)Nc2cccc3nsnc23)cc(OC)c1OC`, the Potency is reported as “inactive”.
With `CN(C)Cc1ccccc1CNC(=O)c1cccc(S(=O)(=O)Nc2ccc3c(c2)OCO3)c1` the Potency was “inactive”.
`S=C(Nc1ccccc1)Nc1ccc2c[nH]nc2c1` was tested, and the Potency was “inactive”.
For `COCCNC(=O)/C(C#N)=C/c1c(N2CCN(C)CC2)nc2c(C)cccn2c1=O`, the Potency was “inactive”.
For `CC(=O)c1cc2c(C)cc(=O)oc2cc1O`, the Potency was “inactive”.
`COc1ccccc1OCc1ccc(C(=O)Nc2ccccc2)cc1` was tested, and the Potency was “inactive”.
`O=C(Cn1c(C(F)(F)F)nc2ccccc21)Nc1ccccc1C(=O)O` was tested, and the Potency was “inactive”.
With `O=C(c1ccco1)N1CCN(Cc2cc(=O)oc3cc(O)ccc23)CC1` the Potency was “inactive”.
`COc1ccccc1/C=C/CN1CCC(CO)(Cc2ccccc2)CC1` was tested, and the Potency was “inactive”.
`O=C(c1ccc(-n2c(SCc3cc(F)ccc3F)nc3ccccc3c2=O)cc1)N1CCOCC1` was tested, and the Potency was “inactive”.
In the case of `COc1ccc(C2c3c(ncn(CCCO)c3=N)Oc3ccc4ccccc4c32)cc1` (centres undefined), the Potency is reported as 25.1 µM (active).
With `Cc1ccc(Nc2nc(N)nc(CCl)n2)c(C)c1` the Potency was 14.1 µM (active).
`CCOc1ncccc1C(=O)OCC(=O)NC(=O)NC(C)C` was tested, and the Potency was “inactive”.
In the case of `Clc1ccc(-c2nc(N3CCCCC3)nc3ccccc23)cc1`, the Potency is reported as “inactive”.
`O=C(c1cccc(F)c1)N1CCCC(C(=O)N2CCN(c3ccccc3)CC2)C1` (centres undefined) was tested, and the Potency was “inactive”.
With `COc1ccc(C2=CC(c3ccc(C)cc3)n3nnnc3N2)cc1` (centres undefined) the Potency was “inactive”.
For `CCOC(=O)C1=Nc2ccccc2C1=[N+]=[N-]`, the Potency was 39.8 µM (active).
For `C/C(=N\NC(=O)C1=NNC(=O)C1C)c1cccs1` (centres undefined), the Potency was “inactive”.
For `COc1ccc2nc(S)cc(C)c2c1`, the Potency was “inactive”.
In the case of `Cc1nc(CS(=O)(=O)c2ccccn2)sc1C(=O)NNC(=O)c1ccccc1`, the Potency is reported as “inactive”.
For `COc1cc(OC)nc(Nc2nc(C(N)Cc3ccc(Cl)cc3)cs2)n1` (centres undefined), the Potency was 35.5 µM (active).
For `O=C(Nc1ccccc1)c1cc(S(=O)(=O)Nc2cccnc2)ccc1Cl`, the Potency was “inactive”.
With `COC(=O)C1=CN(Cc2ccc(OC)c(OC)c2)C=C(C(=O)OC)C1c1cccs1` the Potency was “inactive”.
With `COc1ccc(-c2nn(-c3ccccc3)cc2/C=C(\CC(=O)O)c2nc3ccccc3s2)cc1OC` the Potency was “inactive”.
`Cc1cccc2sc(N(CCN3CCOCC3)C(=O)CCS(=O)(=O)c3ccccc3)nc12` was tested, and the Potency was 39.8 µM (active).
With `Cc1ccc(N2C(=O)/C(=C/NC3CCS(=O)(=O)C3)c3ccccc3C2=O)c(C)c1` (centres undefined) the Potency was “inactive”.
In the case of `CCCCNc1c(-c2ccc(OC)c(SC(C)CC)c2)nc2cnccn12` (centres undefined), the Potency is reported as “inactive”.
`Cc1ccc2nc3c(cc(C(=O)NC4CCCCC4)c(=N)n3C3CCCCC3)c(=O)n2c1` was tested, and the Potency was “inactive”.
`CC(=O)Oc1ccc(N2C(=O)c3cccc4c([N+](=O)[O-])ccc(c34)C2=O)cc1` was tested, and the Potency was “inactive”.
